Source: PubChem BioAssay
Hits are enriched below; roughly 21% of the tested compounds scored in any of these assays.
Shiga inhibitor – A qHTS for Small Molecule Inhibitors of Shiga Toxin; actives 9.2% (n = 290,000); AID 2315, 2010; inhibition, % at 38.7 µM; Vero cells, Shiga toxin protein synthesis inhibition reporter; in the data active = inhibition mostly above about 28%, no sharp cut-off; inactive = mostly below about 43%
HCV inhibitor – qHTS Assay for Inhibitors of Hepatitis C Virus (HCV); Huh7.5.1 HCVcc-Cre infection, luciferase reporter, 44 h; Potency, µM (top dose mostly 41.8 µM), hits mostly inhibitors; actives 3.4% (n = 340,000)
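1,000 cells/well; 4 h culture; + compound; + HCVcc-Cre (~0.5 moi); 44 h; luciferase substrate, RT 15 min; read 15 sec.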
Pf growth 48h – Primary qHTS for delayed death inhibitors of the malarial parasite plastid, 48 hour incubation | P. falciparum luciferase growth in erythrocytes, 48 h | Potency, µM (series often up to 28.7 µM), hits mostly inhibitors | actives 5.9% (n = 310,000) | AID 504832, 2011
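Compounds are pin-transferred into medium, infected erythrocytes (2% hematocrit, 0.1% parasitemia final) are added, and plates sit one parasite generation at 37 C in 5% CO2. Detection reagent is then added and luminescence measured.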
CHX counter – Cycloheximide Counterscreen for Small Molecule Inhibitors of Shiga Toxin; cell reporter, cycloheximide protein synthesis inhibition counterscreen; actives 12% (n = 300,000); max response, %; in the data active = max response mostly above about 13%, no sharp cut-off; inactive = mostly below about 14%; also: read at 38.3 µM for the half of the compounds with a filed dose
Pf growth 96h – Primary qHTS for delayed death inhibitors of the malarial parasite plastid, 96 hour incubation | P. falciparum luciferase reporter growth, 96 h | Potency, µM (top dose mostly 28.7 µM), hits mostly inhibitors | actives 6.9% (n = 320,000) | AID 504834, 2011
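P. falciparum expressing integrated firefly luciferase grown in erythrocytes (2% hematocrit, 0.05% parasitemia final) with compounds for 96 hours at 37 C, 5% CO2. Growth inhibition read as loss of luminescence after adding luciferase detection reagent.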
AMA1 RON2 block – qHTS for Inhibitors of AMA1-RON; Towards Development of Antimalarial Drug Lead: Primary Screen; Plasmodium falciparum AMA1 (3D7) - RON2 peptide interaction; AlphaScreen AMA1-biotinylated RON2 peptide binding; Potency, µM (top dose mostly 58.2 µM), hits mostly inhibitors; actives 0.2% (n = 360,000); also: nearly all actives have a fitted effect of over 45% in size
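AMA1 (3D7) with his tag at 25 nM final met compounds first, then biotinylated RON2 peptide at 25 nM; detection used donor plus acceptor beads, 10 µg/mL apiece, read by AlphaScreen after 30 min at room temperature.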
Large screens that a line does not name were inactive. Unless noted, calls follow the shape of the dose curve; as a rule, active = well fitted curve in the direction sought with a large enough effect; inconclusive = small, poorly fitted or top-dose-only effect, or another doubt; inactive = no such curve, though single readings can be large; an effect the other way counts as inactive or inconclusive.

O=C1[C@@H]2Cc3c([nH]c4ccccc34)C(c3ccccc3)N2C(=O)CN1C1CC1 (some centres undefined)	Pf growth 48h inconclusive, Pf growth 96h inconclusive
COc1ccc(C)cc1NC(=O)CSc1nnc(COc2ccc(Cl)cc2)n1Cc1ccco1	HCV inhibitor inconclusive, Pf growth 48h inconclusive, Pf growth 96h inconclusive
CC(C)c1cc(Cn2c3ccccc3c(=O)n2C(C)Cn2cc(CCCC#N)nn2)on1 (centres undefined)	none (no result: Shiga inhibitor, HCV inhibitor, Pf growth 48h, CHX counter, Pf growth 96h)
CC(=O)Nc1cccc(-c2cnc(N)c(C(=O)c3cccnc3)n2)c1	HCV inhibitor 11µM (no result: Shiga inhibitor, Pf growth 48h, CHX counter, Pf growth 96h)
CCn1nc(-c2ccccc2)nc2c(=O)n(C)c(=O)nc1-2	Shiga inhibitor 48, HCV inhibitor 2.8µM, CHX counter 43
CCOC(=O)c1c(NCc2ccccc2)n[nH]c1C	none
Cc1ccc(N(C(=O)CNC(=O)c2ccco2)C(C(=O)NC2CCCCC2)c2ccncc2)c(C)c1 (centres undefined)	Pf growth 48h 12µM
Cc1ccccc1OCC(=O)Nc1ccc(C(=O)Nc2ccccc2C(=O)O)cc1	Pf growth 48h inconclusive, Pf growth 96h inconclusive
Cc1ccc(NC(=O)c2ccccc2)cc1OC(=O)c1ccccc1	CHX counter 13
CC(C)[C@H](NS(=O)(=O)c1ccc(Cl)cc1)C(=O)OCC(=O)c1c(N)n(C)c(=O)n(C)c1=O	HCV inhibitor inconclusive (no result: Shiga inhibitor, CHX counter)
O=C(COC(=O)[C@@H]1CCCN1C(=O)c1cccs1)Nc1cccc(Cl)c1	none (no result: Shiga inhibitor, Pf growth 48h, CHX counter, Pf growth 96h)
O=C(O)c1ccc(NC2=Nc3cccc4cccc2c34)cc1	Shiga inhibitor 69, CHX counter 23
CCn1c2ccc(C)cc2c2nc3cc(C(=O)O)ccc3nc21	Shiga inhibitor 61, HCV inhibitor inconclusive, CHX counter 44
CC(=O)c1cccc(N(C(=O)CNC(=O)c2ccco2)C(C(=O)NCc2ccco2)c2ccccc2)c1 (centres undefined)	HCV inhibitor inconclusive, Pf growth 96h inconclusive
Cc1ccc2c(Cl)c(Cc3ccccc3)c(=S)[nH]c2n1	none (no result: Shiga inhibitor, Pf growth 48h, CHX counter, Pf growth 96h)
O=C(/C=C\Nc1ccccc1Br)c1ccc2c(c1)OCO2	HCV inhibitor inconclusive, Pf growth 96h inconclusive, AMA1 RON2 block inconclusive
CCCc1nc2ccc(NC(C)=O)cc2c(=O)n1Cc1cccc(Cl)c1	Pf growth 48h inconclusive
CC(Oc1cccc(Cl)c1)C(=O)Nc1ccc(S(=O)(=O)N(C)C2CCN(C)CC2)cc1 (centres undefined)	HCV inhibitor inconclusive, Pf growth 48h 9.3µM, Pf growth 96h inconclusive (no result: Shiga inhibitor, CHX counter)
COc1ccccc1NCc1cc(=O)oc2c(C)c(O)ccc12	HCV inhibitor inconclusive, Pf growth 48h 1.7µM, Pf growth 96h 1.9µM
O=C(O)c1cc(O)c2c(c1)[C@H]([C@H]1c3cc(C(=O)O)cc(O)c3C(=O)c3c(O[C@@H]4OC(CO)C(O)C(O)C4O)cccc31)c1cccc(O[C@@H]3OC(CO)C(O)C(O)C3O)c1C2=O (some centres undefined)	none (no result: Shiga inhibitor, HCV inhibitor, CHX counter, AMA1 RON2 block)
O=C(NCc1ccco1)c1noc2c1CCCCC2	Shiga inhibitor 40, CHX counter 33, Pf growth 96h inconclusive
CSc1ccc(/C=N/NC(=O)COc2ccc(Br)cc2Cl)cc1	HCV inhibitor inconclusive, Pf growth 96h inconclusive
COc1ccccc1NC(=O)c1c(N=Cc2c(O)ccc3ccccc23)cnn1C	HCV inhibitor inconclusive, Pf growth 48h 7.4µM, Pf growth 96h inconclusive
COCCn1c(N2CCCC2)nc2c1c(=O)[nH]c(=O)n2C	Pf growth 48h 13.1µM
CCOC(=O)c1cnc2c(-c3ccccc3)c(-c3ccccc3)nn2c1C	Pf growth 48h inconclusive
O=[N+]([O-])c1ccc(-c2nc(-c3ccncc3)no2)cc1	Shiga inhibitor 37.3, CHX counter 18.3
O=C(N=C1c2ccccc2CN1c1ccccc1)c1cccc([N+](=O)[O-])c1	CHX counter 18.5
COCc1c(C(=O)N2CCN(S(=O)(=O)c3ccccc3Cl)CC2)oc2ccccc12	HCV inhibitor inconclusive, Pf growth 48h 11.7µM, Pf growth 96h inconclusive (no result: Shiga inhibitor, CHX counter)
CCN(CC)C(=O)Cn1cc(/C=C(\C#N)C(=O)N2CCN(c3ccccc3)CC2)c2ccccc21	HCV inhibitor inconclusive, Pf growth 48h inconclusive, Pf growth 96h 10µM
Cc1ccc(-n2cc(CN(C)Cc3nccn3C)c(-c3ccc(F)cc3)n2)cc1	Pf growth 48h 8.3µM
Clc1ccc(CN2CCN(c3ncccn3)CC2)cc1Cl	Pf growth 48h inconclusive
